Our source for the composite z-score, composite Z-score and z-score values is PubChem BioAssay.

The target of assay [1] is Albumin (Bos taurus) (UniProt P02769). The assay is described as follows: compounds binding labelled BSA control protein – biochemical, small-molecule microarray, Alexa647 label, 635/667 nm fluorescence, artefact control for SMM control protein annotation, profiling panel (AID 1118).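 Further: score merges 667 nm emission intensity and signal-to-noise per printed compound spot.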 The conditions noted are these: BSA-A647 binding, fluorescence 635 nm, higher = more signal.
Sequence of Albumin (Bos taurus) (P02769 whole entry, looked up): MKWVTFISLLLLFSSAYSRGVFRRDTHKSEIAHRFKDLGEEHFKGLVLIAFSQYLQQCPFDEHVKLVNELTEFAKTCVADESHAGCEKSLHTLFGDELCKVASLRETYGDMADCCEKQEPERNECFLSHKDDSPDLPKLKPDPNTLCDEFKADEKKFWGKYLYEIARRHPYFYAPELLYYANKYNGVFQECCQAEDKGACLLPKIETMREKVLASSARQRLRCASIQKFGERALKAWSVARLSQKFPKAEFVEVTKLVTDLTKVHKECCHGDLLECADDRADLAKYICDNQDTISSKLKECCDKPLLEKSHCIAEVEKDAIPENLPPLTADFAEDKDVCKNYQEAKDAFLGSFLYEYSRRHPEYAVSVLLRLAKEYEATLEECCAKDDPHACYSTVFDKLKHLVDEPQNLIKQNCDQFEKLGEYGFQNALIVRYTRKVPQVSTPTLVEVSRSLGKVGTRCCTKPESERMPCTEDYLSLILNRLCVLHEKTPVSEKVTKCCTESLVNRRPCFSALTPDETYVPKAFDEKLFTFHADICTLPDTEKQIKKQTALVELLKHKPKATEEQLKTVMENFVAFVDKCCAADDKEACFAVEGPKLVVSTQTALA

Assay [2] can be described thus: probe aXIP binding to arrayed compounds – biochemical, NeuroSMM set, 635/667 nm fluorescence, primary screen (AID 1119).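 Further: probe is the protein aXip251-270 applied at 1 µg/mL to compound-printed slides; binding of probe to printed compounds measured as 667 nm fluorescence plus signal to noise.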 The following applies: small-molecule microarray, higher = more signal, called active from +8 up or from −8 down.
Assay [3] is described as follows: probe aNOTCH3 binding on compound microarray – biochemical, small-molecule microarray, 635/667 nm fluorescence, primary screen (AID 1120).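 Further: probe is a biotin-tagged antibody raised against NOTCH3 rather than NOTCH3 protein; score merges spot fluorescence near 667 nm with spot signal to noise.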 The following applies: higher = more signal.
Assay [4] is described as follows: probe aNOTCH2 binding on compound microarray – biochemical, small-molecule microarray, 635/667 nm fluorescence, primary screen (AID 1121).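 Further: score merges feature fluorescence read at 667 nm with its signal to noise.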 The conditions noted are these: higher = more signal.
For assay [5], the target named is Carbonic anhydrase 2 (Homo sapiens) (UniProt P00918). The assay is described as follows: compounds binding carbonic anhydrase 2 – biochemical, small-molecule microarray, Alexa647-labelled CAII, profiling panel (AID 1122). The following applies: CAII-A647 binding fluorescence, higher = more signal.
Assay [6] can be described thus: COS7 lysate on small-molecule microarray, probe aHis, 635 nm (AID 1123).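 Further: z-score combines 667nm fluorescence intensity with signal-to-noise per printed compound spot.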 The following applies: COS7 cell lysate, fluorescence, higher = more signal.
Assay [7] is described as follows: probe aLAP1 signal on lysate-treated microarray – cell lysate, small-molecule microarray, COS7 lysate, primary screen (AID 1124).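 Further: lysate comes from COS7 cells expressing LAP1 and is applied at 0.3 µg/mL; score merges spot fluorescence near 667 nm with signal-to-noise over triplicate slides.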 The following applies: probe aLAP1, fluorescence, higher = more signal.
Assay [8] has as its system Sam68 (KHDRBS1). The assay is described as follows: compounds binding KHDRBS1 protein – biochemical, small-molecule microarray, 635 nm fluorescence, primary screen (AID 1125).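 Further: score merges 667 nm channel intensity with signal to noise over triplicate slides.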 The conditions noted are these: higher = more signal.
Assay [9] deals with Chordin-like protein 2 (CHRDL2). The assay is described as follows: compounds binding chordin-like 2 – biochemical, small-molecule microarray, 635 nm fluorescence, primary screen (AID 1126).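 Further: printed compound slides probed with Chrdl2 protein at 4 µg/mL for 1 h at 4 C; score merges 667 nm emission intensity with signal to noise over three replicate slides.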 The following applies: fluorescence 635 nm, higher = more signal.
The target in assay [10] is Concanavalin-A (Canavalia ensiformis) (UniProt P02866). The assay is described as follows: compounds binding concanavalin A lectin – biochemical, small-molecule microarray, Alexa647 label, 635 nm, artefact control for SMM control protein annotation, primary screen (AID 1127).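 Further: z combines 667 nm emission intensity with signal-to-noise across three replicate slides.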 The following applies: ConA-A647 binding fluorescence, higher = more signal.
Sequence of Concanavalin-A (Canavalia ensiformis) (P02866 whole entry, looked up): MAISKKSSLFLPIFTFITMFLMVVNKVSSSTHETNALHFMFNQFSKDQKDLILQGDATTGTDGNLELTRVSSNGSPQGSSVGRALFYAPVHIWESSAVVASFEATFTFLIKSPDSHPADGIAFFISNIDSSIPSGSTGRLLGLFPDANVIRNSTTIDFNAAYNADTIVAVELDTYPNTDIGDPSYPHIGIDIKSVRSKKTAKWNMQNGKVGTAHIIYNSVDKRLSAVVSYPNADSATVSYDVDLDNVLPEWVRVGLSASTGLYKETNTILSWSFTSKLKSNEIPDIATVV
Assay [11] can be described thus: compounds binding Alexa647 anti-His antibody – biochemical, small-molecule microarray, 635 nm fluorescence, artefact control for SMM control protein annotation, primary screen (AID 1128).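 Further: score merges feature fluorescence with signal-to-noise for each printed compound spot.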 The conditions noted are these: higher = more signal.
For assay [12], the system named is Human papillomavirus type 1a E7 protein (residues 1-88). Briefly: HPV1a E7 small-molecule binders, primary screen, biochemical, small-molecule microarray, residues 1-88, 635 nm (AID 1129). The conditions noted are these: small-molecule microarray binding, fluorescence 635 nm; higher = more signal.
Assay [13] addresses Focal adhesion kinase 1 (Homo sapiens) (UniProt Q05397). The assay is described as follows: PTK2 protein binding on printed compound slides – biochemical, small-molecule microarray, 635/667 nm fluorescence, BSA, DTT, primary screen (AID 1130).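 Further: composite of spot emission at 667 nm and signal to noise over triplicate slides.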 The following applies: 635 nm fluorescence, higher = more signal.
The test system of assay [14] is Fibrinogen (Alexa647-labelled). Briefly: Alexa647-fibrinogen binding to printed small molecules – biochemical, small-molecule microarray, 635/667 nm fluorescence, artefact control for SMM control-protein annotation, profiling panel (AID 1131).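 Further: z-score merges 667 nm fluorescence with per-spot signal-to-noise over triplicate slides.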 The conditions noted are these: fibrinogen-A647 binding fluorescence, higher = more signal.
Assay [15] has as its target Follistatin (Homo sapiens) (UniProt P19883). The assay is described as follows: FST protein binding to printed compounds – biochemical, small-molecule microarray, 635/667 nm fluorescence, primary screen (AID 1132). The following applies: 635 nm fluorescence, higher = more signal.
The target of assay [16] is Fibroblast growth factor 2 (Homo sapiens) (UniProt P09038). The assay is described as follows: basic fibroblast growth factor binding to printed compounds – biochemical, small-molecule microarray, 635/667 nm fluorescence, primary screen (AID 1133). The following applies: FGF2, fluorescence 635/667, higher = more signal.
Sequence of Fibroblast growth factor 2 (Homo sapiens) (P09038 whole entry, looked up): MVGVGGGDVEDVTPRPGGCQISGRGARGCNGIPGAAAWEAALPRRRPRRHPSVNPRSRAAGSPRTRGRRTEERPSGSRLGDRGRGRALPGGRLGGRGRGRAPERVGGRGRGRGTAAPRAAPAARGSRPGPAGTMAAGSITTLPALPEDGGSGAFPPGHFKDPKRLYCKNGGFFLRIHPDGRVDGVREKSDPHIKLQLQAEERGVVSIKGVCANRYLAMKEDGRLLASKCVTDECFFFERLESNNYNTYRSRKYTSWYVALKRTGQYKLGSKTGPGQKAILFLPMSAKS
A short description of assay [17]: JC-1 mitochondrial potential readout, lung cancer cells – cell-based, A549, JC-1 fluorescence, basal, 24 h, 100 nL, profiling panel (AID 1138).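 Further: A549 lung adenocarcinoma cells under basal conditions with no added stimulus; test concentration not given here.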 The conditions noted are these: higher = more signal.
The subject of assay [18] is Lefty1. Briefly: Lefty1 protein binding to printed compounds – biochemical, small-molecule microarray, 635/667 nm fluorescence, primary screen (AID 1139). The following applies: fluorescence 635/667, higher = more signal.
For assay [19], the system named is wheat germ agglutinin (Triticum aestivum), Alexa647-labelled. The assay is described as follows: Alexa647-WGA lectin binding to printed small molecules – biochemical, small-molecule microarray, 635/667 nm fluorescence, artefact control for SMM control-protein annotation, profiling panel (AID 1140).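 Further: score merges 667 nm feature emission with signal to noise over triplicate slides.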 The following applies: WGA-A647 binding, 635 nm fluorescence, higher = more signal.

Assay [20] has as its target Luciferin 4-monooxygenase (Photinus pyralis) (UniProt P08659). The assay is described as follows: inhibition of purified Photinus pyralis luciferase – biochemical, luminescence, purified enzyme, 2006 set, primary screen (AID 1141).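 Further: cell-free assay with purified firefly luciferase at 100 ng per well in PBS; test concentration not given here.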 The following applies: purified firefly luciferase, SteadyGlo luminescence, 30 min; higher = more signal, called active from +8 up or from −8 down.

The structures appear in SMILES notation. Active and inactive are the calls of the source.

Sequence of Focal adhesion kinase 1 (Homo sapiens) (Q05397 whole entry, looked up): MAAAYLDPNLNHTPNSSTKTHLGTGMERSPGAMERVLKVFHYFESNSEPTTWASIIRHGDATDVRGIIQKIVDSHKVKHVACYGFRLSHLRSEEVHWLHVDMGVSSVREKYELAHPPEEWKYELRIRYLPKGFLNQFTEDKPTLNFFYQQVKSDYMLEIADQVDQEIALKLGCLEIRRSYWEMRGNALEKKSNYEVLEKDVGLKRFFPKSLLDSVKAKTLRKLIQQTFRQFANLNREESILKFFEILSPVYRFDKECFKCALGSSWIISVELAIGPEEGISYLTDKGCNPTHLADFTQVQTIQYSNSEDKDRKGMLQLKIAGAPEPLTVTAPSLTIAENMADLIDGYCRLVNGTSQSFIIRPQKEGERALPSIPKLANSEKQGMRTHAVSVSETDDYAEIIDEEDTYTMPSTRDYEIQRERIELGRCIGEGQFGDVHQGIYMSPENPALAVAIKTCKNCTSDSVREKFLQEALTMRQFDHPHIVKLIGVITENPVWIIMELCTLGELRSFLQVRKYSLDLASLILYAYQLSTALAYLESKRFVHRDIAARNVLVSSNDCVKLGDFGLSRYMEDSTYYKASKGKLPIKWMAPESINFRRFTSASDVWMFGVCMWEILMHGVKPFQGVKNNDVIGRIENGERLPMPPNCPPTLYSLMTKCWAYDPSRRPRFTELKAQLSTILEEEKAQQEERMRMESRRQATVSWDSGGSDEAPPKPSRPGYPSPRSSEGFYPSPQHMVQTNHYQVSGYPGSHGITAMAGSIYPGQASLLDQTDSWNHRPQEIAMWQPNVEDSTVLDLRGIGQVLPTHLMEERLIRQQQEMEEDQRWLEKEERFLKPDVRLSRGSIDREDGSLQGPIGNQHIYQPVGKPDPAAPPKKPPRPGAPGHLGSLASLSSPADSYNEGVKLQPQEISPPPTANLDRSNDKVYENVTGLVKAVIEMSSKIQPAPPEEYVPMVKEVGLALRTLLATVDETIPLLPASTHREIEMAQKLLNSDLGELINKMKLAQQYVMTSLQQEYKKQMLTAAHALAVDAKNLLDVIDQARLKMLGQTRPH
Sequence of Luciferin 4-monooxygenase (Photinus pyralis) (P08659 whole entry, looked up): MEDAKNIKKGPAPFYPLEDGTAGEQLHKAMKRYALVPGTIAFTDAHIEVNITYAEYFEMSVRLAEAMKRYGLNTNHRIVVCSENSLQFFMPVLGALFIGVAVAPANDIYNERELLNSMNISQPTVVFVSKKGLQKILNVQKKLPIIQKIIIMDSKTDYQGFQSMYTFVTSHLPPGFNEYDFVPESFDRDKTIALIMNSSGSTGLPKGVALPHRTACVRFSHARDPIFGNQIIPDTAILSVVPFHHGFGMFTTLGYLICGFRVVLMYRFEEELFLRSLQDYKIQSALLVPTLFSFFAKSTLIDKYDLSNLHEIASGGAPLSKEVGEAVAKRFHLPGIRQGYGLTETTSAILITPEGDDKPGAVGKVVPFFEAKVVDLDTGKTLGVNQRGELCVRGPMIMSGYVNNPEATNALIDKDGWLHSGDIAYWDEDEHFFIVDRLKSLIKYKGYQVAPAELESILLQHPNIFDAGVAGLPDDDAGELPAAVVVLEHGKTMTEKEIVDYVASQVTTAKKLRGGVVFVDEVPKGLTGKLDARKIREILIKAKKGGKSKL
Sequence of Follistatin (Homo sapiens) (P19883 whole entry, looked up): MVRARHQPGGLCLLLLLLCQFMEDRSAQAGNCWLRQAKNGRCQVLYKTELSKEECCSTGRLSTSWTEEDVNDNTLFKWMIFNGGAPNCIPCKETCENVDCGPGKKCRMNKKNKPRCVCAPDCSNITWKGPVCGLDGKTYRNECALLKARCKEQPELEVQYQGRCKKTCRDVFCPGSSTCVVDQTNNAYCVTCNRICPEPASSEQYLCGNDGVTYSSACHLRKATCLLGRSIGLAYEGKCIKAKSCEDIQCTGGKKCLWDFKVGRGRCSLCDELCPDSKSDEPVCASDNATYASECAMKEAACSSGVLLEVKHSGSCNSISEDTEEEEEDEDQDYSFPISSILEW

In the case of `COc1ccc(CCNC(=O)[C@@]2(Sc3ccc(C)cc3)CC(=O)N(Cc3ccccc3)[C@@H]2c2ccc(CO)cc2I)cc1`, the composite z-score in assay [1] is -0.605; in assay [3], -0.289; in [4] it was -0.2; in assay [5], 0.377; in assay [6], 0.666; in assay [7], 2.03. For the same molecule, the composite z-score in [8] is 0.247; in assay [9] it was -0.974; in assay [10], 0.508; in assay [11], 1.06; in [12], 0.408; in assay [13], 0.0363. Also, the composite z-score in [14] is -0.718; in assay [15], -0.168; in assay [16], -0.662; in [18], -0.89; in assay [19] it was -0.0265. Also, the composite Z-score in assay [2] is -0.224 (inactive). For the same molecule, the z-score in assay [17] is 2.51; in assay [20], -0.707 (inactive).
On to `CCCCCCC#C[Si](O[C@H](c1ccccc1)c1cn(Cc2ccccc2)nn1)(C(C)C)C(C)C`, for which the composite z-score in assay [1] is 0.0774; in assay [3], -0.0918; in assay [4], -0.182; in assay [5], 0.273; in [6], 0.0604; in assay [7] it was 0.155. For the same molecule, the composite z-score was 0.458 in assay [8]; 0.187 in assay [9]; 0.132 in assay [10]; 0.254 in assay [11]; 0.262 in assay [12]; -0.326 in assay [13]. For the same molecule, the composite z-score in assay [14] is -0.418; in [15], 0.126; in assay [16], 0.594; in assay [18], 0.806; in [19], -0.349. Also, the composite Z-score in assay [2] is 0.131 (inactive). In addition, the z-score in assay [17] was 4.41; in assay [20] it was -1.15 (inactive).
Regarding `COC(=O)C(CC#Cc1ccc2c(c1)[C@]1(C(=O)N2)[C@H](C(=O)O)[C@H]2C(=O)O[C@H](c3ccccc3)[C@H](c3ccccc3)N2[C@@H]1c1ccc(OCCO)cc1)C(=O)OC`, the composite z-score is 0.956 in [1]; 0.123 in assay [3]; -0.0333 in assay [4]; 0.703 in assay [5]; 2.07 in [6]; 0.279 in assay [7]. The composite z-score in assay [8] is 1.3; in assay [9] it was -0.756; in [10], 1.2; in [11], 0.479; in [12] it was 1.24; in [13] it was 0.918. Besides, the composite z-score in assay [14] was 0.812; in assay [15], 0.0447; in [16], 0.549; in assay [18], 0.943; in [19], 1.43. For the same molecule, the composite Z-score in assay [2] is -0.908 (inactive). In addition, the z-score was -0.22 in [17] and -4.03 (inactive) in assay [20].
Consider `CC(C)C[C@@H]1NC(=O)[C@@H]2C[C@H](C(=O)NCCCCCNC(=O)CS)[C@H](c3cccc(OCCO)c3)N2C1=O`, for which the composite z-score in assay [1] was -1.16; in [3], 0.0469; in assay [4], -0.0624; in assay [5], 0.588; in [6], 1.47; in [7], -0.383. Also, the composite z-score came out at 1.31 in [8]; 0.767 in assay [9]; 1.18 in assay [10]; 2.82 in [11]; 1.18 in assay [12]; 1.35 in assay [13]. The composite z-score in assay [14] came to 0.837; in [15] it was 1.38; in assay [16], 1.3; in assay [18] it was 1.13; in assay [19], 1.23. In addition, the composite Z-score in assay [2] was 0.262 (inactive). Besides, the z-score in [17] is -0.018; in assay [20] it was -2.15 (inactive).
For the molecule `COCCOC(=O)N1C(=O)[C@@]2(c3cc(C#CCCO)ccc31)[C@H](c1ccccc1OCCO)N1[C@H](c3ccccc3)[C@H](c3ccccc3)OC(=O)[C@H]1[C@@H]2C(=O)NC[C@H](O)c1ccccc1`, the composite z-score was 0.25 in assay [1]; -0.0197 in assay [3]; -0.0753 in assay [4]; 0.204 in assay [5]; 2.15 in assay [6]; 0.35 in assay [7]. Besides, the composite z-score in assay [8] came out at 1.31; in assay [9] it was 0.524; in assay [10], 0.859; in assay [11], 2.02; in assay [12], 0.907; in [13], 1.07. In addition, the composite z-score in assay [14] is 0.756; in assay [15], 1.5; in assay [16] it was 1.7; in assay [18], 1.61; in assay [19], 1.01. The composite Z-score in assay [2] is 0.0022 (inactive). In addition, the z-score was 0.891 in assay [17] and -1.74 (inactive) in assay [20].
With `O=C1O[C@@H](c2ccccc2)[C@@H](c2ccccc2)N2[C@@H](c3ccc(OCCO)cc3)[C@]3(C(=O)Nc4ccc(C#CC5(O)CCCCCC5)cc43)[C@@H](C(=O)NC[C@H](O)c3ccccc3)[C@H]12`, the composite z-score in assay [1] worked out at 0.879; in assay [3], 0.158; in [4] it was 0.0278; in [5], 0.695; in assay [6], 1.56; in assay [7], 2.16. Besides, the composite z-score in assay [8] was determined as 1.32; in assay [9], 0.127; in [10] it was 1.17; in assay [11], 2.14; in assay [12] it was 1.08; in assay [13], 0.745. The composite z-score in assay [14] is 0.407; in assay [15] it was 1.23; in assay [16], 0.505; in assay [18], 0.783; in assay [19], 1.09. Besides, in assay [2], the composite Z-score was -0.363 (inactive). Also, the z-score in [17] was -0.482; in assay [20] it was -1.77 (inactive).
